Test [1] is described as follows: qHTS assay to identify small molecule antagonists of the thyroid receptor (TR) signaling pathway (AID 743065). Also: nearly all actives have a fitted effect of over 55% in size. Also: potency is read from the fitted curve at half-maximal effect. In short, it runs like this:
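GH3.TRE-Luc rat pituitary cells carrying two TR response elements driving luciferase were plated for 4 h, given compound plus 1 nM T3 (final), and incubated 23.5 h at 37 C. ONE-Glo luminescence measured reporter inhibition; CellTiter-Fluor fluorescence tracked cytotoxicity.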

Test [2] has as its system thyroid hormone receptor (rat, GH3 cells). Kind of test: qHTS assay to identify small molecule agonists of the thyroid receptor (TR) signaling pathway (AID 743066; calls by dose curve).
Test [3] concerns the target Estrogen receptor (Homo sapiens) (UniProt P03372). The experiment in a line: qHTS assay to identify small molecule antagonists of the estrogen receptor alpha (ER-alpha) signaling pathway (AID 743069; active = well fitted curve in the direction sought with a large enough effect in the signal ratio in the repeat runs, not every such curve was filed as active; the % refers to the signal ratio). In short, it runs like this:
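Screening used a UAS-driven beta-lactamase reporter integrated into HEK293 cells expressing ER-alpha, stimulated with 17beta-estradiol alongside test compounds over 18 hr at 37C; signal came from LiveBLAzer B/G FRET fluorescence.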

A short description of test [4]: qHTS assay to identify small molecule antagonists of the estrogen receptor alpha (ER-alpha) signaling pathway - cell viability counter screen (AID 743074; calls by dose curve; also: nearly all actives have a fitted effect of over 45% in size).
Test [5] concerns the target Estrogen receptor (Homo sapiens) (UniProt P03372). The experiment in a line: qHTS assay to identify small molecule agonists of the estrogen receptor alpha (ER-alpha) signaling pathway (AID 743075; calls by dose curve).
The nature of test [6]: qHTS assay to identify small molecule antagonists of the estrogen receptor alpha (ER-alpha) signaling pathway using the BG1 cell line (AID 743080; calls by dose curve;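 also: BG1 cells stimulated with 17beta-estradiol alongside compound; series mostly up to about 70 µM; nearly all actives have a fitted effect of over 25% in size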). In short, it runs like this: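 BG1-Luc-4E2 cells (endogenous full-length ER-alpha, 4xERE luciferase) hormone-starved 5 days in charcoal-stripped FBS, plated 4,000/well for 24 h, then compound plus 17beta-estradiol for 21.5 h at 37 C; ONE-Glo luminescence read.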

Test [7] in a line: qHTS assay to identify small molecule antagonists of the estrogen receptor alpha (ER-alpha) signaling pathway using the BG1 cell line - cell viability counter screen (AID 743081).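 Also: compound given together with 17beta-estradiol as the ER stimulus; nearly all actives have a fitted effect of over 45% in size.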 Also: potency is read from the fitted curve at half-maximal effect.
The target of another test is Aromatase (Homo sapiens) (UniProt P11511). The experiment in a line: qHTS assay to identify aromatase inhibitors (AID 743083). Also: series mostly up to about 70 µM; nearly all actives have a fitted effect of over 55% in size.
Sequence of Aromatase (Homo sapiens) (P11511 whole entry, looked up): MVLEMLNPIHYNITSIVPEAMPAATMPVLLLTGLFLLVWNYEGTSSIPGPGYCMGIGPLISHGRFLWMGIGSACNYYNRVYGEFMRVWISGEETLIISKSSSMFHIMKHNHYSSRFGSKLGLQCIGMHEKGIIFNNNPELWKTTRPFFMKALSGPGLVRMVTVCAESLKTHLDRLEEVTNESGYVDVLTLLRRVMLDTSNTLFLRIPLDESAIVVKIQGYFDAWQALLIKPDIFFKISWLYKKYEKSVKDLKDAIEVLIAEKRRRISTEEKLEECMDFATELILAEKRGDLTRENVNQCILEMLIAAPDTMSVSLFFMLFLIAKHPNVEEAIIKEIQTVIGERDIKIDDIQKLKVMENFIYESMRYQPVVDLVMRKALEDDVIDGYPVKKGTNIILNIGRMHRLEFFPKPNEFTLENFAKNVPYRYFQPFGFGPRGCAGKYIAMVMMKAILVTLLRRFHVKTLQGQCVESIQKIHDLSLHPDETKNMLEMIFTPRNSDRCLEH
Test [8] in a line: qHTS assay to identify aromatase inhibitors - cell viability counter screen (AID 743084).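 Also: cells stimulated with testosterone during compound exposure; nearly all actives have a fitted effect of over 55% in size.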
The nature of test [9]: qHTS assay to identify small molecule that activate the aryl hydrocarbon receptor (AhR) signaling pathway - cell viability counter screen (AID 743086).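 Also: HepG2 liver cells carrying the AhR DRE luciferase reporter; series mostly up to about 70 µM; nearly all actives have a fitted effect of over 45% in size.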 In outline:
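HepG2-AhR-luc (HG2L7.5c1) cells, 4000/well, were preincubated 5 h at 37C, exposed to compound in qHTS format for 24 hr at 37C, then given CellTiter-Fluor for 30 min; viability was read as fluorescence in the reporter wells.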

Test [10] in a line: qHTS assay to identify small molecule antagonists of the peroxisome proliferator-activated receptor gamma (PPARg) signaling pathway - cell viability counter screen (AID 743194). Also: nearly all actives have a fitted effect of over 55% in size. As to conditions: Potency: co-treated with 50 nM rosiglitazone. In short, it runs like this:
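PPARg-UAS-bla HEK293H cells were plated, rested 5 h at 37 C, then treated with compounds plus rosiglitazone (50 nM final) for 17 h at 37 C; viability was then read by CellTiter-Glo luminescence after 30 min at room temperature.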

Test [11] can be described thus: qHTS assay for small molecule activators of the heat shock response signaling pathway - cell viability counter screen (AID 743209). Also: nearly all actives have a fitted effect of over 50% in size. In outline:
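Viability of HSE-bla HeLa cells is measured with CellTiter-Glo in the wells already used for the reporter read. Compound exposure lasts 5 h at 37 C, and luminescence is read after 30 min at room temperature.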

The nature of test [12]: qHTS assay for small molecule activators of the heat shock response signaling pathway (AID 743210; active = well fitted activation curve with a large enough effect in the signal ratio in the repeat runs, with a control signal flat, not every such curve was filed as active; the % refers to the signal ratio;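 also: HeLa cells with beta-lactamase reporter driven by heat shock elements; series mostly up to about 63 µM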). In outline: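 Activation of heat shock element-controlled beta-lactamase expression is measured in HeLa cells by LiveBLAzer FRET fluorescence, with compound exposure lasting 5 h at 37 C and substrate loading 2.5 h at room temperature.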
Test [13] is described as follows: qHTS assay to identify small molecule agonists of the peroxisome proliferator-activated receptor delta (PPARd) signaling pathway - cell viability counter screen (AID 743211). Also: nearly all actives have a fitted effect of over 55% in size. In outline:
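Luminescent ATP viability assay (CellTiter-Glo, 30 min RT) in UAS-bla HEK293H cells carrying the PPAR delta reporter construct, 3000 cells/well, after a 17 h compound treatment at 37 C.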

The target of test [14] is Aryl hydrocarbon receptor (Homo sapiens) (UniProt P35869). The experiment in a line: qHTS assay to identify small molecule that activate the aryl hydrocarbon receptor (AhR) signaling pathway (AID 743085). Also: nearly all actives have a fitted effect of over 15% in size. Also: potency is read from the fitted curve at half-maximal effect.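 As to activation: HG2L7.5c1 human HepG2 liver cells with stably integrated DRE-driven firefly reporter; series mostly up to about 70 µM.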 In outline:
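24 h compound exposure, 37C, HepG2-derived HG2L7.5c1 cells with DRE-responsive luciferase. Readouts: fluorescence viability, then luminescence at room temperature after 30 min.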

In test [15] the target is Peroxisome proliferator-activated receptor gamma (Homo sapiens) (UniProt P37231). Kind of test: qHTS assay to identify small molecule agonists of the peroxisome proliferator-activated receptor gamma (PPARg) signaling pathway (AID 743094; active = well fitted activation curve with a large enough effect in the signal ratio in the repeat runs, not every such curve was filed as active; the % refers to the signal ratio). In outline: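 Reporter activation was scored by fluorescence of cleaved LiveBLAzer B/G substrate (1 h, room temperature) in PPARg-bla HEK293H cells previously treated 17 h at 37C with DMSO-dissolved compounds.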
Sequence of Peroxisome proliferator-activated receptor gamma (Homo sapiens) (P37231 whole entry, looked up): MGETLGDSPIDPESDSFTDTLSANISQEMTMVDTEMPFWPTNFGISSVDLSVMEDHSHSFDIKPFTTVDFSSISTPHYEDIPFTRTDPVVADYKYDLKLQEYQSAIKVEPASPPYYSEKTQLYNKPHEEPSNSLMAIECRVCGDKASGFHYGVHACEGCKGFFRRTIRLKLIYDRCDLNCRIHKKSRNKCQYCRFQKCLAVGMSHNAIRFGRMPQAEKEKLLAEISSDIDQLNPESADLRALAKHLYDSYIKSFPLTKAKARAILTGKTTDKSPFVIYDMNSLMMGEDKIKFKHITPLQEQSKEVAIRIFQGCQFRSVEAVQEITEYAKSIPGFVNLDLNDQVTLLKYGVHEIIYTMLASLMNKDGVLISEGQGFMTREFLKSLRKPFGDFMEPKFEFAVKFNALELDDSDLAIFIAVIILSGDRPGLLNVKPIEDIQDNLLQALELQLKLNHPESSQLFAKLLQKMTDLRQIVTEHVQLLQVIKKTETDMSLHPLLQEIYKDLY

For test [16] the target is unchanged. The experiment in a line: qHTS assay to identify small molecule antagonists of the peroxisome proliferator-activated receptor gamma (PPARg) signaling pathway (AID 743191; calls by dose curve; also: series mostly up to about 63 µM; nearly all actives have a fitted effect of over 30% in size). In outline:
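GeneBLAzer PPARg UAS-bla HEK293H cells carrying a UAS-driven beta-lactamase reporter were plated at 3000 cells/well, preincubated 5 h at 37C, then given compound for 17 h at 37C; LiveBLAzer B/G FRET substrate was read after 1 h at room temperature.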

The nature of test [17]: qHTS assay for small molecule agonists of the antioxidant response element (ARE) signaling pathway (AID 743202; active = well fitted activation curve with a large enough effect in the signal ratio in the repeat runs, not every such curve was filed as active; the % refers to the signal ratio). In outline:
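Steps: seed ARE-bla HepG2 cells (2,000/well); incubate 5 h at 37 C; add compounds by pin tool; incubate 16 h at 37 C; add FRET substrate; read fluorescence after 2 h at RT.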

The nature of test [18]: qHTS assay for small molecule agonists of the antioxidant response element (ARE) signaling pathway - cell viability counter screen (AID 743203; calls by dose curve; also: nearly all actives have a fitted effect of over 55% in size). In short, it runs like this:
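Viability counter screen: stably transfected ARE-bla HepG2 line, 16 hrs compound exposure at 37C/5% CO2, ATP-based CellTiter-Glo luminescence measured in the reporter wells.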

Test [19] concerns the target Estrogen receptor (Homo sapiens) (UniProt P03372). The experiment in a line: qHTS assay to identify small molecule agonists of the estrogen receptor alpha (ER-alpha) signaling pathway using the BG1 cell line (AID 743079). Also: potency is read from the fitted curve at half-maximal effect; nearly all actives have a fitted effect of over 20% in size. As to conditions: BG1Luc4E2 cells, ERE-luciferase agonist, 22 h.

The source of these data is PubChem BioAssay (Tox21).

Records with an inconclusive call do not appear. Unmarked numbers belong to inactive results. The source made the active and inactive calls. Unless noted, calls follow the shape of the dose curve; as a rule, active = well fitted curve in the direction sought with a large enough effect in the repeat runs; inconclusive = weak or mixed curves; inactive = no such curve, though single readings can be large; an effect the other way counts as inactive or inconclusive.

Sequence of Estrogen receptor (Homo sapiens) (P03372 whole entry, looked up): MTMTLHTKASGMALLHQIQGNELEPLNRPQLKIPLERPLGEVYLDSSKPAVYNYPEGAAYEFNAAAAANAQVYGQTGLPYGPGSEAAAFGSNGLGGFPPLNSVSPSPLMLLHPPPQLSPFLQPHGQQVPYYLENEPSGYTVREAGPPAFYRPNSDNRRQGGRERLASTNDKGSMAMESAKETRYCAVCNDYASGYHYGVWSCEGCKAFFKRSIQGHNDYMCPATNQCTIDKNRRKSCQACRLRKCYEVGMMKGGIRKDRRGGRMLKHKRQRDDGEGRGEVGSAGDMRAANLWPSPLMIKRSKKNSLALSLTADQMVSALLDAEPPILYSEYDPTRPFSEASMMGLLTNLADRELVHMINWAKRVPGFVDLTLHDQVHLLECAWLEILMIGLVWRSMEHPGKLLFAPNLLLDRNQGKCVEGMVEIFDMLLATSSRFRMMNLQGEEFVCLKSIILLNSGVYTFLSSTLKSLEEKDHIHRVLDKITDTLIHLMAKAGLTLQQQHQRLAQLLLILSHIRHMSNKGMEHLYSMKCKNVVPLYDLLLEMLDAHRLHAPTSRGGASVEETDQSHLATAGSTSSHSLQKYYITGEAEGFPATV
Sequence of Aryl hydrocarbon receptor (Homo sapiens) (P35869 whole entry, looked up): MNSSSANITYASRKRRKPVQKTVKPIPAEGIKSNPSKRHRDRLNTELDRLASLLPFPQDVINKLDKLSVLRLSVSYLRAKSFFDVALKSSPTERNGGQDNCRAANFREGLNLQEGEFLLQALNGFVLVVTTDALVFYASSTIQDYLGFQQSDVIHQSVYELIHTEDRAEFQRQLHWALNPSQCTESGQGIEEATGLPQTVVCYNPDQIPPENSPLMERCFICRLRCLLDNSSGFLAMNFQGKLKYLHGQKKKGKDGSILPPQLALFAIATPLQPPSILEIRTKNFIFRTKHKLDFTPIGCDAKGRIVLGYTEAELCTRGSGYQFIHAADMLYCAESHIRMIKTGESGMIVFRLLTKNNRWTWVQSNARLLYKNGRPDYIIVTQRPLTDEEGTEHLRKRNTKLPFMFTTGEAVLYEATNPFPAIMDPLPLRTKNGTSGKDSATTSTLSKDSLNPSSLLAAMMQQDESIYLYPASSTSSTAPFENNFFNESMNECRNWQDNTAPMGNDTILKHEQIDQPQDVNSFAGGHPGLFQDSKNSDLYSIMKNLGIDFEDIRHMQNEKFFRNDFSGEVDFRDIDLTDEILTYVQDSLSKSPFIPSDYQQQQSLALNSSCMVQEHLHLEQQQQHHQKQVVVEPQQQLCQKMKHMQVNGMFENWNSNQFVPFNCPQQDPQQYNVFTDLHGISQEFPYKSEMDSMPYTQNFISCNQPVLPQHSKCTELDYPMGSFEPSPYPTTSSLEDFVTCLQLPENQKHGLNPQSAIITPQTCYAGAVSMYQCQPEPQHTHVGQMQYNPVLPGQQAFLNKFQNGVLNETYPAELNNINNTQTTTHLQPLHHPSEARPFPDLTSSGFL

As for `Cc1coc2c1CCC(C)C2` (stereo unspecified), the Potency entry in test [1], in [2], in test [3], in test [5], in test [6] and in test [7] was “inactive” throughout. In addition, the Potency entry (with Aromatase (Homo sapiens); in test [8]; in [10]; in test [11]; in [13]) was “inactive” in each case. The outcome in [4], in test [9] and in test [12] was inactive.
Take `ClC(Cl)Br`: the Potency result in test [1], in [2], in [3], in test [5], in [6] and in test [7] was “inactive” each time. Further, the Potency result (in the test with Aromatase (Homo sapiens); in test [8]; in test [14]; in test [16]; in test [10]; in test [17]) was “inactive” each time. Also, the Potency entry in test [18], in [11] and in test [13] was “inactive” throughout. The compound was classed as inactive in [4], in [9], in [15] and in [12].
For the compound `COP(N)(=S)Oc1ccccc1C(=O)OC(C)C` (stereo unspecified), the Potency entry in [1], in test [2], in test [3], in test [5], in test [6] and in test [7] was “inactive” throughout. The Potency result (with Aromatase (Homo sapiens); in test [8]; in test [16]; in test [17]; in [18]; in test [13]) was “inactive” in each case. For the same compound, the compound was classed as inactive in test [4], in test [9], in [15] and in [12].
As for `CCCCOP(=O)(O)OCCCC`, the Potency result (in test [1]; in test [2]; in [3]; in [6]; in test [7]; with Aromatase (Homo sapiens)) was “inactive” each time. In addition, the Potency entry in test [8], in test [10], in test [17], in test [18], in test [11] and in test [13] was “inactive” throughout. The call in test [4], in test [9], in test [15] and in test [12] was inactive. For the same compound, in [19], the Potency was 24.3 µM (active).
On to `Nc1c(Br)cc([N+](=O)[O-])cc1[N+](=O)[O-]`, for which the Potency in [1] was 61.8 µM (active); in [7], 31 µM (active); in test [14] it was 13.8 µM (active). Also, the Potency result (in test [2]; in test [3]; in [5]; in test [6]; with Aromatase (Homo sapiens); in test [10]) was “inactive” each time. Besides, the Potency entry in [18] and in [13] was “inactive” throughout. Besides, the outcome in test [4] and in test [12] was inactive.
Consider `CCOP(=S)(OCC)Oc1ncn(-c2ccccc2)n1`, for which the Potency result (in test [1]; in test [2]; in [5]; in test [6]; in test [7]; with Aromatase (Homo sapiens)) was “inactive” throughout. Besides, the Potency result in [8], in test [16], in [18] and in test [13] was “inactive” throughout. Also, the call in test [4], in test [9], in test [15] and in test [12] was inactive. In addition, the Potency in test [19] was 54.5 µM (active); in [14], 24.3 µM (active).
`CNC(=O)Oc1ccc(N(C)C)c(C)c1`: the Potency result in test [1], in [2], in test [3], in test [5], in [6] and in [7] was “inactive” each time. The Potency entry (in the test with Aromatase (Homo sapiens); in test [8]; in test [14]; in test [10]; in test [18]; in test [13]) was “inactive” throughout. Further, the compound was called inactive in test [4], in test [9] and in test [12].
As to `CCOP(=S)(OCC)Oc1cc(-c2ccccc2)on1`, the Potency entry (in test [1]; in test [2]; in test [3]; in test [5]; in test [7]; with Aromatase (Homo sapiens)) was “inactive” throughout. In addition, the Potency entry in [8], in test [16], in [17], in [18], in test [11] and in test [13] was “inactive” in each case. Also, the call in [4], in test [9] and in test [12] was inactive. In addition, the Potency in test [19] was 68.6 µM (active).
